From the supplement of paper PMC10849652
Of roughly 8,800 targets only a part is listed; those with a hit were picked by preference. About 0.5% of all pairs of compound and target were hits. Unmarked numbers belong to inactive results.

Chain of UniProt Q9Y6B6 (Q9Y6B6 whole entry, looked up): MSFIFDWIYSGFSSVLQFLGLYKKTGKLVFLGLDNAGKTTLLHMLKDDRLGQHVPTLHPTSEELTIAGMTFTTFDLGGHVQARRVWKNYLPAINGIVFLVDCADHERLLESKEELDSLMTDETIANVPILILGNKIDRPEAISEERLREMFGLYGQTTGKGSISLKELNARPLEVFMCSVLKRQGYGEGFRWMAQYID
Chain of UniProt Q13546 (Q13546 whole entry, looked up): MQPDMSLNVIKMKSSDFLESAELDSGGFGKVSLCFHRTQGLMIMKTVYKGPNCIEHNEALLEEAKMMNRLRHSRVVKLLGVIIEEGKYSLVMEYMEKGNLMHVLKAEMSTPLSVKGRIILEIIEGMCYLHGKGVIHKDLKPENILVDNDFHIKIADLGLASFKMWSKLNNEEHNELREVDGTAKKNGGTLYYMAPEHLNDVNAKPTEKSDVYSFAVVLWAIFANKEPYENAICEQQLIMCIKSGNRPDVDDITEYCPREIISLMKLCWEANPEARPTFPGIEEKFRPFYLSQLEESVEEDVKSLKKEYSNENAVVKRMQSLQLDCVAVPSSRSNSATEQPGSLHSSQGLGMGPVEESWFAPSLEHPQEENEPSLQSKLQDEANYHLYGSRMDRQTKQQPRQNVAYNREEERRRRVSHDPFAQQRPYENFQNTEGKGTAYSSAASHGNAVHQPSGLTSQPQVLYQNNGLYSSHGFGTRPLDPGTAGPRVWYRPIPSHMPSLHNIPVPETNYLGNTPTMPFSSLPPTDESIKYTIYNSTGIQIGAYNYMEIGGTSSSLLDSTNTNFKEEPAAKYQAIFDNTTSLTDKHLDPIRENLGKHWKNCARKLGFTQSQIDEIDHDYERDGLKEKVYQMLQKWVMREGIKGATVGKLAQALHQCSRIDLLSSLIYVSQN
Chain of UniProt P23443 (P23443 whole entry, looked up): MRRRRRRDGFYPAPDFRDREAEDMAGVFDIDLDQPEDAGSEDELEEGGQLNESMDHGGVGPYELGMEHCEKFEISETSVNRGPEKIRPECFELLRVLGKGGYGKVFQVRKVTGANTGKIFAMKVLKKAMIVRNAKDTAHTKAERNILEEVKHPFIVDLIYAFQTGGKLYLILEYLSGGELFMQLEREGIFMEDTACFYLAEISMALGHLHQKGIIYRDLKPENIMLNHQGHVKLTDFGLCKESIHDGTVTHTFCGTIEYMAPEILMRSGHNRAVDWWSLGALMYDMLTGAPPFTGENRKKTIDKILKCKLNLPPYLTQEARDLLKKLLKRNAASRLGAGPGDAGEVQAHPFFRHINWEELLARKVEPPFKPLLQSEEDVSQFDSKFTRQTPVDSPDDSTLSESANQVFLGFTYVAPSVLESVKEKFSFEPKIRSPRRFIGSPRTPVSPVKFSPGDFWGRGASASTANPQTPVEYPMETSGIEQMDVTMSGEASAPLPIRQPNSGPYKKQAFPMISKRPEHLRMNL
Chain of UniProt P35250 (P35250 whole entry, looked up): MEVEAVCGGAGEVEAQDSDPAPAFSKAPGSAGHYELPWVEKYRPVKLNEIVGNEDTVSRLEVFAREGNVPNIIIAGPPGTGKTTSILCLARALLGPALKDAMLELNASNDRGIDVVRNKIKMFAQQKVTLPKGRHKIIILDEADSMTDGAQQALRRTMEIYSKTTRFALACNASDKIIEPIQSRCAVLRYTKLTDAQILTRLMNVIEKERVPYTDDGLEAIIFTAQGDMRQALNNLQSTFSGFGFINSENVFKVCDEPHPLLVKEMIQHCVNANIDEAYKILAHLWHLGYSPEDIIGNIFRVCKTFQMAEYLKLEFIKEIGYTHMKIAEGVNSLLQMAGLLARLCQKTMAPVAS
Chain of UniProt Q99574 (Q99574 whole entry, looked up): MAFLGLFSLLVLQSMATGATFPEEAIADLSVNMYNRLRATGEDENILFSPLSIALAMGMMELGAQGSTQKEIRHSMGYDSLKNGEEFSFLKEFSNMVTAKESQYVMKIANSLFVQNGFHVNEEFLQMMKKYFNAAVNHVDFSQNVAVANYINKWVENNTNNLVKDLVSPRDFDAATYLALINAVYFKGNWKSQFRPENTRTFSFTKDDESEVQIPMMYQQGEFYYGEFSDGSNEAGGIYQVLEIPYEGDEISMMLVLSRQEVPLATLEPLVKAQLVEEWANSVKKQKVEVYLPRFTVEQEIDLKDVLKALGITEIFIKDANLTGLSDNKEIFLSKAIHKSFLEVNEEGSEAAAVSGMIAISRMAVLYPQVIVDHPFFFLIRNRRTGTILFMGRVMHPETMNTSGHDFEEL
Chain of UniProt Q8WWV3 (Q8WWV3 whole entry, looked up): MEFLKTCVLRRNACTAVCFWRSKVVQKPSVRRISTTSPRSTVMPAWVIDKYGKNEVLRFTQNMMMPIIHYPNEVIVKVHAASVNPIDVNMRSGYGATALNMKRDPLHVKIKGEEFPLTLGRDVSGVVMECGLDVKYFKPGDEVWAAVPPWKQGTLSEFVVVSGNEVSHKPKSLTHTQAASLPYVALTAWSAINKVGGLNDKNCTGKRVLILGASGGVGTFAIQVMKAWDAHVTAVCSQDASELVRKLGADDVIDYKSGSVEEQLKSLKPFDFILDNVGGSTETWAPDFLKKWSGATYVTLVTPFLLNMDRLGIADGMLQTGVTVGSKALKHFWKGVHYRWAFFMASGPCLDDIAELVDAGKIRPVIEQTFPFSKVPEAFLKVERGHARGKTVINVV
Chain of UniProt P40937 (P40937 whole entry, looked up): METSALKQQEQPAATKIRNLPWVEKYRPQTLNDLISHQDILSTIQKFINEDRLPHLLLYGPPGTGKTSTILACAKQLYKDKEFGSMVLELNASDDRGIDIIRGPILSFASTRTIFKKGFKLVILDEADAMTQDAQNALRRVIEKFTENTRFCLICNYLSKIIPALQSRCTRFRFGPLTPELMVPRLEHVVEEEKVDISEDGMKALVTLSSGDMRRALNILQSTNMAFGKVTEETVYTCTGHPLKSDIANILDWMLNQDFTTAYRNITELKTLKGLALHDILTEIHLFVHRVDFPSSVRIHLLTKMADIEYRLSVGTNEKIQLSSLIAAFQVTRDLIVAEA
Chain of UniProt Q6UVJ0 (Q6UVJ0 whole entry, looked up): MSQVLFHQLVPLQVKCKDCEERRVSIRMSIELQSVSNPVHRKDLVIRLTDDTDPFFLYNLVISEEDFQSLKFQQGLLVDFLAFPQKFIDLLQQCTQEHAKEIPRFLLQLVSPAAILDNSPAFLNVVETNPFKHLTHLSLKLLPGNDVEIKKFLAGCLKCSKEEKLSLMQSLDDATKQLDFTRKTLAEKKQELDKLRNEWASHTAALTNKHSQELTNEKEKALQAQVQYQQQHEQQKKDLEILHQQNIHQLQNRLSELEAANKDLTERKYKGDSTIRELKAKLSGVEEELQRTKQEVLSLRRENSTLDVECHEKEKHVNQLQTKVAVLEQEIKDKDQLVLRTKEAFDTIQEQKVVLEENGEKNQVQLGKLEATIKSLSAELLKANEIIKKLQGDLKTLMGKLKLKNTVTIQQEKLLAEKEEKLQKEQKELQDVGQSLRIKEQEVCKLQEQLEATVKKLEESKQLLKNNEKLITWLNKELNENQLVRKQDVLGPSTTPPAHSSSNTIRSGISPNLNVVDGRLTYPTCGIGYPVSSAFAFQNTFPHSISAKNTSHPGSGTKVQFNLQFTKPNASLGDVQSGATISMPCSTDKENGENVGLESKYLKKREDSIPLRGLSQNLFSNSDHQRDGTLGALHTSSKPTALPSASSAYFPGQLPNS
Chain of UniProt Q4ADV7 (Q4ADV7 whole entry, looked up): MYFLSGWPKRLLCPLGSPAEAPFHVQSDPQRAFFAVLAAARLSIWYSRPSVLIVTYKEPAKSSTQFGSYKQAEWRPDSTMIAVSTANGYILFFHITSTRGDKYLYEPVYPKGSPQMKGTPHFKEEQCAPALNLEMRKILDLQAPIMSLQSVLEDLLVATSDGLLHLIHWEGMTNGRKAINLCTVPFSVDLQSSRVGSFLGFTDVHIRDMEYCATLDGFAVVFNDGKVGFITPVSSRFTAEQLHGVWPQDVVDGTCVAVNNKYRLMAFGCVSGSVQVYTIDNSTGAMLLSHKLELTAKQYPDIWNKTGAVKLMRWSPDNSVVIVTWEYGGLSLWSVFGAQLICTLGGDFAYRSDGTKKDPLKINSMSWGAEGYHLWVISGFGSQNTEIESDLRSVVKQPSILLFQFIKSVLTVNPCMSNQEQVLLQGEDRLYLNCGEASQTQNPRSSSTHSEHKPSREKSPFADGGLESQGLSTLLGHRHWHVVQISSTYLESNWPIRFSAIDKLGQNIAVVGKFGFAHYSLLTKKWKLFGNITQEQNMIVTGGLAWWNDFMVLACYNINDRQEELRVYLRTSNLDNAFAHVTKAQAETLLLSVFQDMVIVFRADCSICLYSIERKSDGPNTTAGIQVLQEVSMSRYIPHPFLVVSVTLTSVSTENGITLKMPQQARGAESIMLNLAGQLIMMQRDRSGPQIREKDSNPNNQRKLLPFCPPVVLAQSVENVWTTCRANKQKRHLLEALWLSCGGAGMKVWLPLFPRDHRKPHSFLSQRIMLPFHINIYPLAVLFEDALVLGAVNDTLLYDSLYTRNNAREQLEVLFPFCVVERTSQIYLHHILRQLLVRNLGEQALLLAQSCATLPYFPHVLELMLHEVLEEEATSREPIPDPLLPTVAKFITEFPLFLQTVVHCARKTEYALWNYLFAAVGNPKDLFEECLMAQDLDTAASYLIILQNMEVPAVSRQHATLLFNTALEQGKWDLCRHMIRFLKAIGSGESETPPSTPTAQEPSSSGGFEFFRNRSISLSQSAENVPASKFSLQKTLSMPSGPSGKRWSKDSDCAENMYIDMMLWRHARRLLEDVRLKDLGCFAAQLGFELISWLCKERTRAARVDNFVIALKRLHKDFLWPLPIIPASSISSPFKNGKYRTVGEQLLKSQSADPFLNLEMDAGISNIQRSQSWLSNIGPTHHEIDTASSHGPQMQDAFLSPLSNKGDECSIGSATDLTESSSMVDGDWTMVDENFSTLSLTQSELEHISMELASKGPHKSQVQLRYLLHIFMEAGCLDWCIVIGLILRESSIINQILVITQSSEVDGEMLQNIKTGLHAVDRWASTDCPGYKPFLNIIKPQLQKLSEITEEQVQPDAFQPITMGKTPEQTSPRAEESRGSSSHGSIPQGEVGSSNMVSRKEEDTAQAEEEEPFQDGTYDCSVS

These targets were tested with CC(=O)c1cnc2ccc(-c3cc(Cl)c(O)c(Cl)c3)nc2c1N[C@H]1CC[C@H](CN(C)C)CC1 (assay: log2 fold change, soluble protein after heating vs DMSO (PISA); higher = thermal stabilisation; K562 lysate, 10 uM; active = over 0.2 and 3.5 SD of the protein, either way, in both replicates (recomputed)).
How it was run: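 K562 pellets were dounce-homogenised in PBS pH 7.4 containing 1 mM MgCl2, and the crude extract, at 1 mg/mL protein, was exposed to 10 μM compound for 30 min. Aliquots were heated for 3 min across 48°C-58°C, pooled, brought to 0.5% NP-40 at 4°C and spun at 21,000xg for 90 min, with the supernatant taken as soluble protein. TMTpro 16plex LC-MS/MS with equalised channel sums quantified that protein. Values are log-two fold changes in thermal stability relative to solvent controls, taken from duplicates.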
In the case of SERPINI1 (UniProt Q99574), the log2 fold change is reported as 0.075. Target SASS6 (UniProt Q6UVJ0) has a log2 fold change of 0.023. For RPS6KB1 (UniProt P23443), the log2 fold change was 0.355 (active). Work on SAMHD1 (UniProt Q9Y3Z3) yielded a log2 fold change of -0.022. S100A11 (UniProt P31949) gave a log2 fold change of -0.049. In the case of RTN4IP1 (UniProt Q8WWV3), the log2 fold change is reported as 0.02. RIOK3 (UniProt O14730) gave a log2 fold change of -0.013. RAB6D (UniProt Q53S08) was tested, and the log2 fold change was 0.013. RHAG (UniProt Q02094) was tested, and the log2 fold change was -0.035. Work on RIPK1 (UniProt Q13546) yielded a log2 fold change of -0.025. RMC1 (UniProt Q96DM3) gave a log2 fold change of 0.018. RAB21 (UniProt Q9UL25) showed a log2 fold change of -0.004. RABEPK (UniProt Q7Z6M1) showed a log2 fold change of -0.002. SCO1 (UniProt O75880) showed a log2 fold change of 0.006. RINT1 (UniProt Q6NUQ1) gave a log2 fold change of 0.07. RDH14 (UniProt Q9HBH5) was tested, and the log2 fold change was 0.061. RPL31 (UniProt P62899) was tested, and the log2 fold change was -0.011. In the case of RAF1 isoform 2 (UniProt P04049), the log2 fold change is reported as 0.047. With RDX (UniProt P35241) the log2 fold change was 0. RPS4X (UniProt P62701) was tested, and the log2 fold change was -0.003. Target RIC1 (UniProt Q4ADV7) has a log2 fold change of -0.052. In the case of RRM1 (UniProt P23921), the log2 fold change is reported as 0. RNF123 (UniProt Q5XPI4) was tested, and the log2 fold change was 0.017. In the case of RNF181 (UniProt Q9P0P0), the log2 fold change is reported as -0.024. RNF213, A0A0A0MTC1 gave a log2 fold change of 0.006. Target RNF168 (UniProt Q8IYW5) has a log2 fold change of 0.144. SAR1B (UniProt Q9Y6B6) was tested, and the log2 fold change was -0.094. RFC2 (UniProt P35250) showed a log2 fold change of 0.018. SBF1 isoform 4 (UniProt O95248) showed a log2 fold change of 0.116. In the case of SERINC3 (UniProt Q13530), the log2 fold change is reported as -0.082. For RPS29 (UniProt P62273), the log2 fold change was 0.025. For RPS26P11 (UniProt Q5JNZ5), the log2 fold change was 0.004. Target RFC5 (UniProt P40937) has a log2 fold change of -0.001.
